Source: PubChem BioAssay AID612 (The Scripps Research Institute Molecular Screening Center, 2007)
Out of some 62,000 compounds screened, about 420 (0.68%) were called active.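 How the source made its calls: active means inhibition above the mean of all tested compounds plus 3 SD (cut at about 43% in these data); inactive means the rest.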 The sample as a whole holds a higher share of actives than the screen did.

Biological target: 5-hydroxytryptamine receptor 1A (Homo sapiens) (UniProt P08908)
Test: blockade of serotonin HTR1A receptor – cell-based, CHO, Ga15 NFAT-bla reporter, primary screen (AID 612);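 further: receptor stimulated by 5-CT agonist at 100 nM near EC80; beta-lactamase reporter measured by ratiometric fluorescence of a cleavable substrate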
Conditions: CHO 5-HT1a Ga15 NFAT-bla reporter, antagonist mode; at 10 µM; active compounds read high

5-hydroxytryptamine receptor 1A (Homo sapiens), sequence (P08908 whole entry, looked up): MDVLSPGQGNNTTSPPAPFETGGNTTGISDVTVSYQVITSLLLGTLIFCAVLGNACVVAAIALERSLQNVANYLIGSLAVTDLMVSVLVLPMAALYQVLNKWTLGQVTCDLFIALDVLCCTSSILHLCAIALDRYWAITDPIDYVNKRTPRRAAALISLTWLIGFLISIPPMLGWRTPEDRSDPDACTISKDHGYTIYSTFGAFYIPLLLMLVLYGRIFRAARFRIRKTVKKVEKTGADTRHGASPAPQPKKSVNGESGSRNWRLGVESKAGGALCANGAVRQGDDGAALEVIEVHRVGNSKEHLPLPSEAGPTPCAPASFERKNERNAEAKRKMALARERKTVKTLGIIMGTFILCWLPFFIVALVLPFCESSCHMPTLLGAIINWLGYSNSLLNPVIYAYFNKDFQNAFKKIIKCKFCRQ

inhibition, inactive:
COc1ccc(C)c(Cn2c(-c3nonc3N)nc3ccccc32)c1 38.7%, COc1cc(OC)c(NC(=O)c2ccc(Br)o2)cc1Cl 5.1%, CC(C)CCNC(=O)CN(C(=O)Cn1nnc(-c2ccc(F)cc2)n1)C1CCCC1 9.5%, O=S(=O)(Nc1nccs1)c1ccc2c(c1)OCCO2 -0.3%, O=C(NCCN1CCOCC1)c1ccc2c(c1)ncn2C1CCCC1 -8%, COc1ncnc2sc3c(c12)CCCC3 10.5%, CSc1cccc(NC(=O)CSc2ccccc2)c1 -10.6%, Cc1cccc(NC(=O)c2ccccc2NC(=O)C(C)(C)C)n1 1.6%, O=C(CN1CCOCC1)Nc1c2c(nc3c1CCC3)CCC2 2.1%, O=C(Cn1cnc2c(nnn2Cc2ccc(F)cc2)c1=O)NCc1ccc2c(c1)OCO2 2%, C=CCSc1nnc(Cn2c(=O)sc3ccccc32)n1C -0.5%, CCOC(=O)c1ccc(N2C(=O)CC(N3CC(C)OC(C)C3)C2=O)cc1 (stereo not given) 14%, Cc1cc(C)n(-c2ccc(Cl)c(C(=O)O)n2)n1 -12.6%, CCn1c2c(c3ccc(OC)cc31)CCCC2=O -8.1%, C/C(CC(O)(/C=N/O)c1ccccc1)=N\O (stereo not given) 7.7%, COc1ccccc1NC(=O)CSc1nc2sc(C)c(C)c2c(=O)n1Cc1ccco1 19.2%, COc1ccc(C2OC(=O)CC2C(=O)NC(C)C)cc1 (stereo not given) -3.4%, COc1ccc(-c2nnco2)cc1OC 2%, Nc1nonc1-c1nc2ccccc2n1CCC(=O)O -21.2%

inhibition, active:
COc1ccccc1-n1nnnc1S(=O)(=O)Cc1ccc(Cl)cc1 82.7%
